Source: PubChem BioAssay AID1159580 (chemical genetic matrix, 2015)
Where “and” joins values, the source holds several entries; their conditions need not be identical. Equal values may be shown once. Among all 5,500 compounds or so, about 2,000 (36%) were called active. About 18% were inconclusive and are not listed. The list shows a part of the results. Values without a mark were called inactive. Cut-off read from the data, not from the text of the source: active = normalized growth mostly below about 0.91 (no sharp cut-off); inconclusive = no clear call, values can overlap the other calls; inactive = mostly above about 0.92.

Assay: chemical genetic growth profiling, strain panel (AID 1159580);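 note: tested at 20 µM; growth read once vehicle control cultures reached saturation at 30 °C; 1 = growth at the plate median or of vehicle wells; lower values mean less growth of the strain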
Conditions: S. cerevisiae deletion strains, growth OD

O=C(Nc1ccc([N+](=O)[O-])cc1Cl)c1cc(Cl)ccc1O
normalized growth (locus YAL021C, strain ccr4, stronger effect = lower value): 0.798 (active) | normalized growth (locus YAL026C, strain drs2, stronger effect = lower value): 0.931 | normalized growth (locus YAL030W, strain snc1, stronger effect = lower value): 0.937 | normalized growth (locus YAL040C, strain CLN3, stronger effect = lower value): 0.969 | normalized growth (locus YBL061C, strain skt5, stronger effect = lower value): 0.818 (active) | normalized growth (locus YBR009C, strain hhf1, stronger effect = lower value): 0.896 (active) | normalized growth (locus YBR021W, strain FUR4, stronger effect = lower value): 0.898 | normalized growth (locus YBR023C, strain chs3, stronger effect = lower value): 0.757 (active) | normalized growth (locus YBR171W, strain sec66, stronger effect = lower value): 1.01 | normalized growth (locus YBR229C, strain ROT2, stronger effect = lower value): 0.991 | normalized growth (locus YBR231C, strain swc5, stronger effect = lower value): 0.69 (active) | normalized growth (locus YBR279W, strain paf1, stronger effect = lower value): 0.748 (active) | normalized growth (locus YCL011C, strain gbp2, stronger effect = lower value): 0.944 | normalized growth (locus YCL016C, strain dcc1, stronger effect = lower value): 0.458 (active) | normalized growth (locus YCL029C, strain bik1, stronger effect = lower value): 1.15 [resistant] (active) | normalized growth (locus YCL061C, strain MRC1 (second series), stronger effect = lower value): 0.999 | normalized growth (locus YCL069W, strain vba3, stronger effect = lower value): 0.959 | normalized growth (locus YCR088W, strain abp1, stronger effect = lower value): 0.97 | normalized growth (locus YDL005C, strain med2, stronger effect = lower value): 1.09 [resistant] (active) | normalized growth (locus YDL035C, strain GPR1, stronger effect = lower value): 0.856 (active) | normalized growth (locus YDL040C, strain nat1, stronger effect = lower value): 0.681 (active) | normalized growth (locus YDL074C, strain BRE1, stronger effect = lower value): 0.895 | normalized growth (locus YDL101C, strain DUN1, stronger effect = lower value): 0.983 | normalized growth (locus YDL185W, strain tfp1, stronger effect = lower value): 1.01 | normalized growth (locus YDL192W, strain arf1, stronger effect = lower value): 1.01 | normalized growth (locus YDR001C, strain nth1, stronger effect = lower value): 0.989 | normalized growth (locus YDR069C, strain doa4, stronger effect = lower value): 1.03 | normalized growth (locus YDR101C, strain arx1, stronger effect = lower value): 1.22 [resistant] (active) | normalized growth (locus YDR137W, strain rgp1, stronger effect = lower value): 0.18 (active) | normalized growth (locus YDR150W, strain NUM1, stronger effect = lower value): 0.878 (active) | normalized growth (locus YDR159W, strain sac3, stronger effect = lower value): 0.785 (active) | normalized growth (locus YDR162C, strain NBP2, stronger effect = lower value): 0.832 (active) | normalized growth (locus YDR195W, strain ref2): 1.24 [resistant] (active) | normalized growth (locus YDR297W, strain sur2, stronger effect = lower value): 0.938 | normalized growth (locus YDR318W, strain mcm21, stronger effect = lower value): 1.03 | normalized growth (locus YDR334W, strain swr1, stronger effect = lower value): 0.981 | normalized growth (locus YDR335W, strain msn5, stronger effect = lower value): 0.997 | normalized growth (locus YDR363W, strain ESC2, stronger effect = lower value): 0.95 | normalized growth (locus YDR388W, stronger effect = lower value): 0.989 | normalized growth (locus YDR392W, strain spt3, stronger effect = lower value): 0.828 | normalized growth (locus YDR502C, strain sam2, stronger effect = lower value): 1.02 | normalized growth (locus YEL003W, strain gim4, stronger effect = lower value): 1.07 | normalized growth (locus YEL037C, strain rad23, stronger effect = lower value): 1.01 | normalized growth (locus YEL061C, strain CIN8 (second series), stronger effect = lower value): 1 | normalized growth (locus YEL061C, strain CIN8, stronger effect = lower value): 0.965 | normalized growth (locus YER002W, strain NOP16, stronger effect = lower value): 0.884 (active) | normalized growth (locus YER015W, strain faa2, stronger effect = lower value): 0.901 (active) | normalized growth (locus YER016W, strain bim1, stronger effect = lower value): 0.772 (active) | normalized growth (locus YER110C, stronger effect = lower value): 0.934 | normalized growth (locus YER111C, strain swi4, stronger effect = lower value): 1.16 [resistant] (active) | normalized growth (locus YER155C, strain BEM2 (second series), stronger effect = lower value): 0.985 | normalized growth (locus YER155C, strain BEM2, stronger effect = lower value): 0.99 | normalized growth (locus YER167W, strain BCK2, stronger effect = lower value): 0.929 | normalized growth (locus YFR010W, strain ubp6, stronger effect = lower value): 0.959 | normalized growth (locus YGL078C, strain dbp3, stronger effect = lower value): 1.01 | normalized growth (locus YGL086W, strain mad1, stronger effect = lower value): 0.954 | normalized growth (locus YGL167C, strain pmr1, stronger effect = lower value): 0.606 (active) | normalized growth (locus YGL173C, strain kem1, stronger effect = lower value): 0.994 | normalized growth (locus YGL227W, strain vid30, stronger effect = lower value): 0.997 | normalized growth (locus YGL240W, strain doc1, stronger effect = lower value): 0.6 (active) | normalized growth (locus YGL248W, strain PDE1, stronger effect = lower value): 0.932 | normalized growth (locus YGL253W, strain hxk2, stronger effect = lower value): 0.933 | normalized growth (locus YGR078C, strain PAC10, stronger effect = lower value): 0.948 | normalized growth (locus YGR135W, strain pre9, stronger effect = lower value): 1.03 | normalized growth (locus YGR252W, strain gcn5, stronger effect = lower value): 1.01 | normalized growth (locus YHR013C, strain ard1, stronger effect = lower value): 0.627 (active) | normalized growth (locus YHR027C, strain rpn1, stronger effect = lower value): 0.944 | normalized growth (locus YHR030C, strain SLT2, stronger effect = lower value): 0.922 and 0.995 | normalized growth (locus YHR079C, strain IRE1 (second series), stronger effect = lower value): 1.14 [resistant] (active) | normalized growth (locus YHR079C, strain IRE1, stronger effect = lower value): 0.981 | normalized growth (locus YHR094C, strain hxt1, stronger effect = lower value): 1.05 | normalized growth (locus YHR129C, strain ARP1, stronger effect = lower value): 0.944 | normalized growth (locus YHR142W, strain chs7, stronger effect = lower value): 0.967 | normalized growth (locus YHR200W, strain rpn10, stronger effect = lower value): 1 | normalized growth (locus YIL066C, strain RNR3, stronger effect = lower value): 0.9 | normalized growth (locus YIL073C, strain SPO22, stronger effect = lower value): 1.59 [resistant] (active) | normalized growth (locus YIL125W, strain kgd1, stronger effect = lower value): 1 | normalized growth (locus YIR030C, strain dcg1, stronger effect = lower value): 1.14 [resistant] (active) | normalized growth (locus YJL092W, strain hpr5, stronger effect = lower value): 0.965 | normalized growth (locus YJL095W, strain BCK1 (second series), stronger effect = lower value): 0.91 (active) | normalized growth (locus YJL095W, strain BCK1, stronger effect = lower value): 0.91 and 1 | normalized growth (locus YJL115W, strain asf1, stronger effect = lower value): 1.05 | normalized growth (locus YJL129C, strain trk1, stronger effect = lower value): 1.13 | normalized growth (locus YJL134W, strain LCB3, stronger effect = lower value): 0.978 | normalized growth (locus YJL154C, strain vps35, stronger effect = lower value): 0.979 | normalized growth (locus YJL164C, strain tpk1, stronger effect = lower value): 0.952 | normalized growth (locus YJL166W, strain qcr8, stronger effect = lower value): 0.758 (active) | normalized growth (locus YJL168C, strain set2, stronger effect = lower value): 0.996 | normalized growth (locus YJL187C, strain SWE1 (second series), stronger effect = lower value): 0.903 | normalized growth (locus YJR043C, strain POL32, stronger effect = lower value): 0.929 | normalized growth (locus YJR066W, strain TOR1, stronger effect = lower value): 0.904
